# Measured values from PubChem BioAssay (NCI).
# Several values for one entry are separate records, joined by “and”; a condition that tells them apart may be missing. Equal values may be shown once. This is part of a sample that, as a whole, favours compounds with a hit. Of some 79,000 tested, about 15% had one in any assay. Unmarked numbers belong to inactive results. Activity calls are given as the source filed them. No stated cut-off is given here; in the data, active means growth inhibition above about 70%; inactive means the rest.
# Assay: NCI Yeast Anticancer Drug Screen. Data for the mec2-1 strain (AID 157)
# Settings: S. cerevisiae mec2-1 strain, at 5.0 µM (retest, dose inferred, filed as 0.5), stronger effect = higher value
# Summary of the method: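 Strain: mec2-1 (DNA repair/cell cycle alteration). Compound exposure, then growth measured; inhibition expressed relative to vehicle.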
row,SMILES,growth inhibition
1,CCOC(=O)c1ccc([N+](=O)[O-])o1,4%
2,O=C(NCCc1c(-c2ccccc2)[nH]c2ccccc12)C(F)(F)F,-3%
3,CC(C)OC(=O)c1ccc(NCc2cc(O)ccc2O)cc1Cl,41%
4,c1cc[c]([Sn]([NH]c2ncnc3[nH]cnc23)([NH]c2ncnc3[nH]cnc23)[c]2ccccc2)cc1,-6%
5,CCCCCCCCCCCCCCCCCC(=O)OCC(COC(=O)CCCN)OC(=O)CCCN (configuration not stated),9%
6,O=[N+]([O-])c1ccc(NSc2ccccc2)cc1,2%
7,O=C(Nc1ccccc1)OCCc1ccc(Br)cc1,-23%
8,Cc1[nH]c2ccccc2c1/C=C1\C(=O)C2CCC1C2 (configuration not stated),-4%
9,CC(CO)[C@H]1OC(=O)C=C2[C@@]13O[C@@H]3[C@H]1OC(=O)[C@@]3(C)[C@H]4O[C@H]4C[C@@]2(C)[C@@H]13 (some centres not stated),47%
10,Cc1cc(C)nc(/C=C/c2ccc(/C=C/c3cc(C)cc(C)n3)cc2)c1,-8%
11,COc1ccc(C(=O)C(CN2CCCC2)CN2CCCC2)cc1,4%
12,O=C1NN(C2=NNC3(C(=O)N2)c2ccccc2-c2ccccc23)C(c2ccccc2)=N/C1=C/c1ccc(O)cc1,-14%
13,O=C1SCCN1/N=C/c1ccc([N+](=O)[O-])o1,13%
14,Clc1ccc2oc(N3CCCCC3)nc2c1,-3%
15,CC(=O)N(C1=C(Cl)C(=O)c2ccccc2C1=O)c1ccc(Cl)cc1,99% (active)
16,COc1ccc([C@H]2c3cc4c(cc3OC(O)(CO)[C@H]2C(=O)O)OCO4)c(OC)c1 (some centres not stated) (tested in a mixture with another compound),15%
17,CCOC1(OCC)Oc2c(Cl)c(Cl)c(Cl)c(Cl)c2OC1(OCC)OCC,13%
18,CCN(CC)CC(C)(C)C(=O)/C=C/c1ccc(Cl)c(Cl)c1,9%
19,O=c1c(NO)c([N+](=O)[O-])cnn1-c1ccccc1,8%
20,COC/C=N/Nc1ccc([N+](=O)[O-])cc1,45%
21,Cn1c(N)c(NC(=O)CCl)c(=O)n(C)c1=O,3%

# Same assay, conditions: S. cerevisiae mec2-1 strain, at 50.0 µM (retest, dose inferred, filed as 5.0), stronger effect = higher value
row,SMILES,growth inhibition
1,CCOC(=O)c1ccc([N+](=O)[O-])o1,11%
2,CC(C)OC(=O)c1ccc(NCc2cc(O)ccc2O)cc1Cl,99% (active)
3,c1cc[c]([Sn]([NH]c2ncnc3[nH]cnc23)([NH]c2ncnc3[nH]cnc23)[c]2ccccc2)cc1,95% (active)
4,CCCCCCCCCCCCCCCCCC(=O)OCC(COC(=O)CCCN)OC(=O)CCCN (configuration not stated),99% (active)
5,O=[N+]([O-])c1ccc(NSc2ccccc2)cc1,99% (active)
6,O=C(Nc1ccccc1)OCCc1ccc(Br)cc1,-31%
7,Cc1[nH]c2ccccc2c1/C=C1\C(=O)C2CCC1C2 (configuration not stated),73% (active)
8,CC(CO)[C@H]1OC(=O)C=C2[C@@]13O[C@@H]3[C@H]1OC(=O)[C@@]3(C)[C@H]4O[C@H]4C[C@@]2(C)[C@@H]13 (some centres not stated),99% (active)
9,Cc1cc(C)nc(/C=C/c2ccc(/C=C/c3cc(C)cc(C)n3)cc2)c1,4%
10,COc1ccc(C(=O)C(CN2CCCC2)CN2CCCC2)cc1,88% (active)
11,O=C1NN(C2=NNC3(C(=O)N2)c2ccccc2-c2ccccc23)C(c2ccccc2)=N/C1=C/c1ccc(O)cc1,9%
12,O=C1SCCN1/N=C/c1ccc([N+](=O)[O-])o1,82% (active)
13,Clc1ccc2oc(N3CCCCC3)nc2c1,-3%
14,CC(=O)N(C1=C(Cl)C(=O)c2ccccc2C1=O)c1ccc(Cl)cc1,99% (active)
15,COc1ccc([C@H]2c3cc4c(cc3OC(O)(CO)[C@H]2C(=O)O)OCO4)c(OC)c1 (some centres not stated) (tested in a mixture with another compound),48%
16,CCOC1(OCC)Oc2c(Cl)c(Cl)c(Cl)c(Cl)c2OC1(OCC)OCC,98% (active)
17,CCN(CC)CC(C)(C)C(=O)/C=C/c1ccc(Cl)c(Cl)c1,98% (active)
18,O=c1c(NO)c([N+](=O)[O-])cnn1-c1ccccc1,18%
19,COC/C=N/Nc1ccc([N+](=O)[O-])cc1,98% (active)
20,Cn1c(N)c(NC(=O)CCl)c(=O)n(C)c1=O,5%

# Same assay, conditions: S. cerevisiae mec2-1 strain, at 50.0 µM, stronger effect = higher value
row,SMILES,growth inhibition
1,CCOC(=O)c1ccc([N+](=O)[O-])o1,53.1%
2,O=C(NCCc1c(-c2ccccc2)[nH]c2ccccc12)C(F)(F)F,49.8%
3,CC(C)OC(=O)c1ccc(NCc2cc(O)ccc2O)cc1Cl,90.3% (active)
4,c1cc[c]([Sn]([NH]c2ncnc3[nH]cnc23)([NH]c2ncnc3[nH]cnc23)[c]2ccccc2)cc1,47.6%
5,CCCCCCCCCCCCCCCCCC(=O)OCC(COC(=O)CCCN)OC(=O)CCCN (configuration not stated),97.5% (active)
6,CC(=O)Nc1cccc2cc(O)ccc12,-5.9% and 4.7% and -9.55%
7,O=[N+]([O-])c1ccc(NSc2ccccc2)cc1,92.5% (active)
8,O=C(Nc1ccccc1)OCCc1ccc(Br)cc1,23.7%
9,CC1=CC(O)C2CC1C2(C)C (configuration not stated),-24.1% and -1.15% and -0.85%
10,Cc1[nH]c2ccccc2c1/C=C1\C(=O)C2CCC1C2 (configuration not stated),34.6%
11,CC(CO)[C@H]1OC(=O)C=C2[C@@]13O[C@@H]3[C@H]1OC(=O)[C@@]3(C)[C@H]4O[C@H]4C[C@@]2(C)[C@@H]13 (some centres not stated),91% (active)
12,Cc1cc(C)nc(/C=C/c2ccc(/C=C/c3cc(C)cc(C)n3)cc2)c1,2.65%
13,COc1ccc(C(=O)C(CN2CCCC2)CN2CCCC2)cc1,88.1% (active)
14,O=C1NN(C2=NNC3(C(=O)N2)c2ccccc2-c2ccccc23)C(c2ccccc2)=N/C1=C/c1ccc(O)cc1,50%
15,O=C1SCCN1/N=C/c1ccc([N+](=O)[O-])o1,65.3%
16,Nc1ncnc2c1ncn2C1OC(CO)C(O)C1O (configuration not stated),-10.9% and 11.8% and -9.1%
17,Clc1ccc2oc(N3CCCCC3)nc2c1,99.2% (active)
18,CC(=O)N(C1=C(Cl)C(=O)c2ccccc2C1=O)c1ccc(Cl)cc1,95.3% (active)
19,COc1ccc([C@H]2c3cc4c(cc3OC(O)(CO)[C@H]2C(=O)O)OCO4)c(OC)c1 (some centres not stated) (tested in a mixture with another compound),48.4%
20,CCOC1(OCC)Oc2c(Cl)c(Cl)c(Cl)c(Cl)c2OC1(OCC)OCC,98.9% (active)
21,CCN(CC)CC(C)(C)C(=O)/C=C/c1ccc(Cl)c(Cl)c1,99.2% (active)
22,COc1cc(/C=C/C(C)=O)ccc1O,-10.4% and 9.95% and -15.9%
23,O=c1c(NO)c([N+](=O)[O-])cnn1-c1ccccc1,2.4%
24,O=C(O)C1C2CC3C(OC(=O)C31)C2Br (configuration not stated),2.75% and 16.8% and -4.3%
25,COC/C=N/Nc1ccc([N+](=O)[O-])cc1,98.3% (active)
26,Cn1c(N)c(NC(=O)CCl)c(=O)n(C)c1=O,-5.8%
